The sequences below were run against ALDH1A1 (assay: pooled miR-30 sensor sort-seq; sequence = guide strand). Conditions: shRNA.
Also: reference of the scale not given here.

Sequence	sensor-assay potency score (higher = more potent)
TTCATTGACTCCATTGTCGCCA	0.315
TGCCTTGTCAACATCCTCCTTA	0.465
TAACATTAGAGAACACTGTGGG	0.962
TTGAATCTTCAAATCGGTGAGT	0.0111
TAGAAAGTATTGTTTGCTCTTT	-0.662
TTGGTAAACACTCCTGCTGATA	-1.11

These sequences were tested against ALDH1A3 in the same assay as above. Conditions: shRNA.

Sequence	sensor-assay potency score (higher = more potent)
TTTATCACTTCTTCGATACTTT	-0.132
TTGGTTGAAGAACACTCCCTGA	-0.48
TTCTTCGATACTTTTGAACTTC	0.188
TAAGATTTTGTCGAACTGCTTT	0.131
